The list is not random: actives were taken first. Their share in the collection is about 32%.
CYP2C9 inh = inhibitors of human CYP2C9. AID 777. CYP2C9 Supersomes, luciferin-H conversion, luminescence. inhibition, % at 5 µM. 96,000 tested, 20% active. P11712;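 active = blocking of liver enzyme CYP2C9 beyond about 50% at 5 µM, limit read from the data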
CYP2C19 act = cytochrome P450 2C19 (human) activation | AID 1025 | recombinant CYP2C19, luciferin-H EGE luminescence; hits give high values; 0 = fully inhibited enzyme, 1 = untreated enzyme | 96,000 tested, under 10 active | activation factor at 5 µM;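 active = activation factor of at least 2 at 5 µM in the primary screen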;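 note: 0 = wells with 2.5 mM tranylcypromine and 1 = vehicle-only wells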
Target sequence (P33261 whole entry, looked up): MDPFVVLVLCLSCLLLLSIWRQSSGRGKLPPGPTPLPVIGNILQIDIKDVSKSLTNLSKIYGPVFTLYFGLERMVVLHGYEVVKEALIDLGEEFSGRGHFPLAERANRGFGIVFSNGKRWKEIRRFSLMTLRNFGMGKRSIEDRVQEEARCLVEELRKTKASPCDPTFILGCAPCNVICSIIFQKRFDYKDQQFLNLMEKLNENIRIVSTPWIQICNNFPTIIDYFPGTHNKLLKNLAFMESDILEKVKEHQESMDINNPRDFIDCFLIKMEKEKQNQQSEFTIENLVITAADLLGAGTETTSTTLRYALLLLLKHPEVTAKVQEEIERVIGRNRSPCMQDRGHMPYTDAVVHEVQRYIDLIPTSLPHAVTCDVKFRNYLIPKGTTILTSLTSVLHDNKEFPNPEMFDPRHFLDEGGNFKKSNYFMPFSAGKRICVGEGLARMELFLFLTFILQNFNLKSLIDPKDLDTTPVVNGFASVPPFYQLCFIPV
CYP2C19 inhib = human CYP2C19 inhibition; P33261; CYP2C19 Supersomes, luciferin-H EGE luminescence, 30 min; inhibition, % at 5 µM; 96,000 tested, 21% active; AID 778;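 active = CYP2C19 inhibition above a set limit at 5 µM in the primary screen, cut at about 50% in these data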;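 note: plate controls were negative control wells for no effect and 2.5 mM tranylcypromine positive control for full effect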
CYP2C9 act = increases human cytochrome P450 2C9 activity; recombinant CYP2C9, luciferin-H conversion, luminescence; hits give high values; factor 1 = untreated enzyme, 0 = blocked; P11712; activation factor at 5 µM; AID 1024; 96,000 tested, 1.4% active;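 active = activation factor of 2 or more for CYP2C9 at a 5 µM dose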;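 note: 0 = sulfaphenazole-blocked wells and 1 = vehicle-only wells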
PostGolgi yeast = growth inhibition of a yeast mutant, post-Golgi transport screen; post-Golgi transport phenotypic cell assay; inhibition, % at 10 µM; 98,000 tested, 0.9% active; AID 739;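 note: yeast cells grown in 1536-well plates; yeast grown about 18 h at 30C before absorbance read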
PostGolgi ctrl = growth of the yeast control strain, post-Golgi counter-screen; efflux-deficient yeast background strain, growth absorbance A615, 16 h; inhibition, % at 10 µM; 98,000 tested, 5% active; AID 738
Starred values were filed as active, the others as inactive. Cut-off read from the data, not from the text of the source, unless noted: active = inhibition above about 30%; inactive = the rest.

SMILES	CYP2C9 inh	CYP2C19 act	CYP2C19 inhib	CYP2C9 act	PostGolgi yeast	PostGolgi ctrl
Cc1cc(C)c(S(=O)(=O)NCc2cn3c(C)csc3n2)cc1C	-17.5	0.8	18.4	1.2	-4.8	-1.6
CCCCNC(=O)NCC(=O)Nc1ccc(F)c(F)c1	4.9	1	1.8	1	0.3	4.2
C=CCn1c(SCC(=O)c2ccccc2)nnc1-c1cc2ccccc2o1	42.6	0.2	77.8*	0.6	9.7	25.9
NC(=O)c1cnn(Cc2ccc(Cl)cc2)c1N	3.4	1	-4.7	1	3.8	-2.6
CCCC(=O)Nc1ccccc1-c1nnc(SC)[nH]c1=O	23.2	1.1	-8.2	0.8	5.2	2.8
CCCn1c(NCc2c[nH]c3ccccc23)nc2ccccc21	32.5	0.3	71.1*	0.7	-4.0	-0.1
Cc1sc2nc(C(C)Nc3ccccc3N3CCOCC3)[nH]c(=O)c2c1C (stereo not given)	54.5*	0.7	34.6	0.5	-15.9	10.8
O=C(Nc1nc(-c2cccs2)cs1)c1ccc(S(=O)(=O)N2CCCCC2)cc1	60.1*	0.6	38.8	0.4	18.2	41.4*
O=C(CN1CCN(c2ccccc2)CC1)N1N=CCC1c1ccccc1 (stereo not given)	6.8	0.7	32.5	0.9	-3.9	-8.8
COc1ccc(-n2cnnc2SCC(=O)NC2CCS(=O)(=O)C2)cc1 (stereo not given)	-23.3	1.2	-18.4	1.2	-4.3	10.5
CCOC(=O)Cc1csc(NC(=O)c2ccc(S(=O)(=O)N3CCCC3)cc2)n1	87.9*	0.2	79.4*	0.1	-5.0	0.3
O=C(Cn1cnc2c(nnn2-c2cccc(Cl)c2)c1=O)N1CCCC1	-66.8	0.9	10.1	1.7	-5.0	1.5
Cc1cccc(OCCCOc2cccc3cccnc23)c1C	-82.2	0.4	56.1*	1.8	-2.1	16.9
C=CCn1c(SCC(=O)Nc2ccc3c(c2)OCCO3)nnc1-c1ccccn1	37.0	0.9	10.4	0.6	23.4	-3.1
CCOC(=O)C1C(=O)NC(N2CCc3ccccc32)=NC1c1ccccc1 (stereo not given)	-10.4	0.9	8.2	1.1	-0.3	-6.2
COc1ccc(N2CCN(C(=O)c3csc4ccccc34)CC2)cc1	-83.1	0.6	38.7	1.8	1.0	17.4
O=c1c(-c2nnc(SCc3ccc(Cl)c(Cl)c3)o2)cccn1Cc1ccccc1	55.5*	0.2	84.5*	0.4	8.5	54.0*
CC1(C(=O)Nc2nnc(SCc3ccccc3)s2)Cc2ccccc2C(=O)O1 (stereo not given)	79.0*	0.9	14.8	0.2	3.5	18.6
Cc1c(Cl)cccc1-n1ccnc1SCC(=O)O	67.2*	0.9	6.8	0.3	-2.5	4.8
C=CCOC(=O)C1=C(C)N(C)C(=O)NC1c1cc2c(cc1Br)OCO2 (stereo not given)	71.2*	0	96.3*	0.3	-1.7	7.0
Cc1noc(C)c1CSc1nc2ccccc2c(=O)n1-c1ccc(F)cc1F	94.1*	0.6	39.3	0.1	3.4	55.2*
Cn1ccnc1SCC(=O)c1cccc(Br)c1	17.1	0.1	85.5*	0.8	8.4	5.6
O=C(CSc1nnnn1C1CCCCC1)N1CCc2ccccc21	-11.0	1.1	-13.9	1.1	21.8	4.5
CCOC(=O)c1sc(N)c(C#N)c1COC(=O)CNC(=O)c1ccccc1	72.9*	0.6	42.2	0.3	-11.6	9.3
CCN(Cc1ccccc1)C(c1ccccn1)c1nnnn1C(C)(C)CC (stereo not given)	70.9*	0.1	86.0*	0.3	1.4	7.9
SMILES	CYP2C9 inh	CYP2C19 act	CYP2C19 inhib	CYP2C9 act	PostGolgi yeast	PostGolgi ctrl
O=C(c1ccccc1)N1CCN(C(=O)c2ccccc2Br)CC1	30.6	0.4	56.2*	0.7	2.2	-1.8
O=S(=O)(NCC1CC1)c1cccc(S(=O)(=O)N2CCCC2)c1	11.0	0.6	35.5	0.9	2.2	4.3
N#Cc1ccc(-c2ccc(Cl)cc2)nc1SCC(=O)c1cccc(Cl)c1	12.5	1	2.8	0.9	-2.1	7.5
COc1ccc(-c2cc(C(F)F)n3ncc(C(=O)N4CCN5CCCC5C4)c3n2)cc1 (stereo not given)	34.6	0.7	32.4	0.7	2.3	-2.8
CC(=O)Oc1ccc2oc(=O)c3c(c2c1)CCCN3C(=O)CN1CCN(c2ncccn2)CC1	19.5	0.8	16.9	0.8	22.1	7.7
Cc1ccc(C)c(NC(=O)CSc2nc3c(c(=O)n2C)SC(C)C3)c1 (stereo not given)	65.5*	0.8	17.3	0.3	1.4	-5.9
COc1ccc(-c2nnn(CC(=O)N(CC(=O)NCCC(C)C)c3ccccc3)n2)cc1OC	-8.6	0.7	32.2	1.1	-4.1	28.6
O=C1c2ccccc2C(=O)N1CCCCSc1nnc(-c2ccc(OC(F)F)cc2)o1	-78.3	0.6	39.2	1.8	12.6	21.4
Clc1ccc(C(c2nnnn2C2CCCC2)N2CCSCC2)cc1 (stereo not given)	78.6*	0.4	63.1*	0.2	-3.9	13.0
CC(=O)c1c(C)n(-c2ccccc2)c2ccc(O)cc12	49.0	0.2	82.5*	0.5	-8.4	6.5
O=C(COc1ccc(Br)cc1)Nc1ccc([N+](=O)[O-])cn1	-8.8	0.8	20.1	1.1	20.7	0.5
CCOc1cc(C(=S)N2CCN(C)CC2)ccc1OCC(=O)N1CCOCC1	-0.3	1	2.1	1	-9.2	5.9
CCOCCn1c(CN2CCN(c3ccc(F)cc3)CC2)nc2c1c(=O)n(C)c(=O)n2C	39.4	0.9	9.1	0.6	2.9	-3.7
COc1ccc(OC)c(-n2c(-c3cc(-c4ccc(F)cc4)n[nH]3)n[nH]c2=S)c1	-11.4	0.6	35.1	1.1	-2.7	-2.3
O=[N+]([O-])c1ccc(-n2nncc2-c2ccc(Cl)cc2)cc1	53.5*	0.1	90.1*	0.5	-5.0	5.3
Nc1ccc2nc(CN3CCOCC3)[nH]c2c1	9.4	1	2.1	0.9	1.6	0.8
N#CC(C#N)=CC1=C2OC(c3ccccc3)=CC(c3ccccc3)=C2CCC1	79.2*	0.6	40.1	0.2	-3.1	-0.8
Cc1c(C(=O)N2CCN(c3ccccn3)CC2)oc2ccccc12	40.7	0.1	85.3*	0.6	-4.7	4.3
O=C(NC1CC1)C1=NOC(CNc2ncc(C(F)(F)F)cc2Cl)C1 (stereo not given)	-138.8	0.2	84.6*	2.4*	7.0	-17.0
Fc1ccccc1N1CC(c2ccccc2)C(c2cccs2)=N1 (stereo not given)	59.5*	0.8	23.8	0.4	-6.0	5.6
